Experimental data taken from publication PMC4336329 (PLoS ONE, 2015).
Screen size: about 310,000 compounds; about 14,000 (4.5%) showed an effect of 50% or more. The effect is printed as a negative number. This is one part of a sample in which strong results are shown more often than they occur.

The compounds below were run against human ether-à-go-go-related gene (hERG) potassium channel (human, UniProt Q12809) (assay: primary screen, population patch clamp on CHO cells stably expressing hERG; higher = less effect of the substance).
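Also: peak tail current of the secondary pulse compared with the same well before compound.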

Chain of human ether-à-go-go-related gene (hERG) potassium channel (Q12809 whole entry, looked up): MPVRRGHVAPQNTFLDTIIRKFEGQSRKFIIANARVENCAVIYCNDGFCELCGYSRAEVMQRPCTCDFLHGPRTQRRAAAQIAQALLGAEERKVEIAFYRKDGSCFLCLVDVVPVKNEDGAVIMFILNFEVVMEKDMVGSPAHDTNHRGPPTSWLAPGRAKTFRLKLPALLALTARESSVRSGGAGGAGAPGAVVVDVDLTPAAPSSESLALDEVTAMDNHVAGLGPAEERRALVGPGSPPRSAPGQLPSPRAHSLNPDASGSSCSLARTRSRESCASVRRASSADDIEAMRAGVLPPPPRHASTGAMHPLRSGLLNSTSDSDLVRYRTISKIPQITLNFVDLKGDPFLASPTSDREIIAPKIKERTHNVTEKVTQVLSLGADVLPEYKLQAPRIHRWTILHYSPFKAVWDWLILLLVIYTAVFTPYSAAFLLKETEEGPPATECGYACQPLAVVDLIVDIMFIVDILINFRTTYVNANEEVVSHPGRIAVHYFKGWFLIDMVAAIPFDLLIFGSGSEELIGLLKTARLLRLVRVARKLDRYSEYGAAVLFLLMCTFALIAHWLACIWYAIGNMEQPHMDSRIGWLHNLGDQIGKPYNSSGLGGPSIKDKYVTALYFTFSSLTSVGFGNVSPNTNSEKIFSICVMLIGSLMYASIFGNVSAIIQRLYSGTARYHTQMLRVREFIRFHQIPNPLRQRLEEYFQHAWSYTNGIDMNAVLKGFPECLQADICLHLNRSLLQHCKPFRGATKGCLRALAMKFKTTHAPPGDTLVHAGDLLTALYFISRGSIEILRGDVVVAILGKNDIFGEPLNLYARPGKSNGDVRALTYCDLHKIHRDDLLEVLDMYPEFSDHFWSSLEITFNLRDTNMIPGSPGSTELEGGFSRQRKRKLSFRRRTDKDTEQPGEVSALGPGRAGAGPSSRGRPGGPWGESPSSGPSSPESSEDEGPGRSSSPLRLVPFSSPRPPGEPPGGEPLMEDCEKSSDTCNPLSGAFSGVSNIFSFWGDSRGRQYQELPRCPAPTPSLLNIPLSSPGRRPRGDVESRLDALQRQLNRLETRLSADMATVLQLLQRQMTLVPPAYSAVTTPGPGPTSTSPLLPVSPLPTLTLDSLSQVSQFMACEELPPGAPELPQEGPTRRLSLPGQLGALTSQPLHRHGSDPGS

Row | SMILES | hERG current change (%, negative = inhibition) at 10uM [%]
1 | CCCc1ccc(OCC(O)CN2CCN(C(=O)OCC)CC2)cc1.Cl (centres unmarked) | -52.2
2 | O=C(Nc1ccc2c(c1)OCCO2)C1CCCN(S(=O)(=O)c2cccc3nsnc23)C1 (centres unmarked) | 4.93
3 | CSCCC(NC(=O)c1cc(S(=O)(=O)N2CCOCC2)ccc1F)c1nc2ccccc2[nH]1 (centres unmarked) | -5.27
4 | Cc1cc(C)n(-c2nc(NCCCN(C)C)c3c4c(sc3n2)CCCC4)n1 | -65.2
5 | CSc1ncccc1C(=O)OCC(=O)c1cccs1 | 19.4
6 | COc1ccc(C2C(C(=O)N3CCN(c4ccccn4)CC3)CC(=O)N2c2ccc(OC)cc2)cc1 (centres unmarked) | -78.7
7 | Cc1ccc2c(C(=O)CN3CCCC3)c(C)[nH]c2c1 | -6.89
8 | CC(=O)O[C@H]1CC[C@H]2[C@@H]3CCc4cc(O)ccc4[C@H]3CC[C@]12C | -5.79
9 | Cl.O=[N+]([O-])c1ccc2ncnc(N3CCN(Cc4ccc5c(c4)OCO5)CC3)c2c1 | -24.6
10 | Cc1ccccc1-c1cc(C(=O)N/N=C/c2cccnc2)c2ccccc2n1 | -3.87
11 | O=[N+]([O-])c1ccc(Cc2nnc(-c3ccc(F)cc3)o2)cc1 | -57.2
12 | O=C(CC(C(=O)O)P(=O)(c1ccccc1)c1ccccc1)c1ccccc1 (centres unmarked) | 24.3
13 | COc1ccccc1C1(CCNS(=O)(=O)c2ccc(C)cc2)CCOC(C(C)C)C1 (centres unmarked) | 4.49
14 | CCN(CC)CCOC(=O)c1ccc(NC(=O)/C=C/c2cccs2)cc1.Cl | -76.3
15 | CCCCNC(=O)c1cn(CC)c2cc(N3CCN(C(=O)c4ccco4)CC3)c(F)cc2c1=O | -33.8
16 | Cc1ccccc1OCC(O)CN.Cl.O (centres unmarked) | -1.72
17 | CCc1nc(SCC(=O)O)c2c3c(sc2n1)COC(C)(C)C3 | 23.2
18 | COC(=O)c1c(N2C(=O)[C@H]3[C@@H](C2=O)[C@]2(C(=O)Nc4c2ccc(C)c4C)N2CCC[C@@H]32)sc(C)c1C | 15.4
19 | CCCC(CCC(=O)Nc1cccc([N+](=O)[O-])c1)C(=O)O (centres unmarked) | -0.0899
20 | O=C(Cn1nc(-c2ccc(N3CCOCC3)c([N+](=O)[O-])c2)c2ccccc2c1=O)N1CCCCC1 | -68.2
21 | Cc1c(C#N)c2ccccc2n1CC(=O)NCCc1c[nH]c2ccccc12 | -2.5
22 | COc1ccc(N2CCN(CCNC(=O)c3c(C)cc(=O)oc3C)CC2)cc1 | -12.2
23 | Cc1ccc(NC(=S)N2CCCC2)cc1Cl | 11.5
24 | O=C(COC(=O)c1cccc2ccccc12)Nc1cccnc1Cl | 0.703
25 | O=c1cc(CSc2ccccc2)nc(-c2ccccc2)[nH]1 | 6.19
26 | CC1(C(=O)N2CCC(CO)(Cc3cccc(C(F)(F)F)c3)CC2)CC1 | 4.02
